High-throughput results from PubChem.
The list is not random: actives were taken first. Their share in the collection is about 3.1%.
EPAC2 antag – Validation qHTS for antagonist of cAMP-regulated guanine nucleotide exchange factor 4 (EPAC2). Rap guanine nucleotide exchange factor 4 (Homo sapiens), Q8WZA2. EPAC2 Rap1B BODIPY-GDP exchange, fluorescence. Potency, µM (top dose mostly 112 µM), for inactives: at the top dose activity, negative = inhibition, most hits filed as inhibitors. 16,000 compounds, 1.7% hits. AID 1645886, 2021;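 note: 100% = activation by cAMP agonist control; nearly all actives have a fitted effect of over 40% in size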
Target sequence (Q8WZA2 whole entry, looked up): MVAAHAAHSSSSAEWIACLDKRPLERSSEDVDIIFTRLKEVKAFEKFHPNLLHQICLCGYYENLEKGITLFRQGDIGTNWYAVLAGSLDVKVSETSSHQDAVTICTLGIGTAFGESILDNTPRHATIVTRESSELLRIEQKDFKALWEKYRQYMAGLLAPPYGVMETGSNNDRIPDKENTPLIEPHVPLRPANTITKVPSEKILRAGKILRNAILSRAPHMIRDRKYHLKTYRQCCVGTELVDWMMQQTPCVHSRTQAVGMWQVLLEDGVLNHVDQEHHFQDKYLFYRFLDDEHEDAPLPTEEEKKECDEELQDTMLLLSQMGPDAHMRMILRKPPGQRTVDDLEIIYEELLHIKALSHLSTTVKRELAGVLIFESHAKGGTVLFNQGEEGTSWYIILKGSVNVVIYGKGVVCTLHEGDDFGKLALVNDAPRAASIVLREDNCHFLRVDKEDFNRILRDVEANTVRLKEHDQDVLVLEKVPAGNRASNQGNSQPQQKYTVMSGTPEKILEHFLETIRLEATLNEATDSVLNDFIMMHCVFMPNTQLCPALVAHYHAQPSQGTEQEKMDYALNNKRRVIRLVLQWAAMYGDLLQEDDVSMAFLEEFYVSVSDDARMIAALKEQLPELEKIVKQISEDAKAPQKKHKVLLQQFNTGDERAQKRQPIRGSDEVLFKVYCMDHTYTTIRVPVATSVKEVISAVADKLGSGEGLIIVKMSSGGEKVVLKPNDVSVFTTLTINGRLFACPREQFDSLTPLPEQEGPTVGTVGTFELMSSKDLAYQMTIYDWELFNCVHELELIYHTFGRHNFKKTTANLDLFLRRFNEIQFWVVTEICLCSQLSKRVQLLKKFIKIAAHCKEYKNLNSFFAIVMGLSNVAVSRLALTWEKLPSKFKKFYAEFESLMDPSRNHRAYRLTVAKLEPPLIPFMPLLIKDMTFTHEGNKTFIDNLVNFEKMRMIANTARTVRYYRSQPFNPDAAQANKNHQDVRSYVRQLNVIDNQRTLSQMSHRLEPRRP
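Fluorescent exchange read-out: 100 nM EPAC2 with 250 nM RAP1B–BODIPY-GDP and 50 uM GDP; BODIPY-GDP release lowers fluorescence. Read at 480/540 nm every 5 min for 30 min at room temperature; normalized to 6.5 mM cAMP.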
EPAC1 ag val – Validation qHTS for agonist of cAMP-regulated guanine nucleotide exchange factor 3 (EPAC1); EPAC1 Rap1b BODIPY-GDP exchange, fluorescence; Rap guanine nucleotide exchange factor 3 (Homo sapiens), O95398; Potency, µM, without a hit: max response, positive = active, hits mostly activators; 16,000 compounds, 1% hits; note: nearly all actives have a fitted effect of over 70% in size
Numbers without * were called inactive; i = inactive; u = inconclusive; ! = not confirmed by another sample; [ ] = another dose, or the depositor's remark. Calls come from the whole dose curve; as a rule, active = well fitted curve in the direction sought with a large enough effect; inconclusive = small, poorly fitted or top-dose-only effect, or another doubt; inactive = no such curve, though single readings can be large; an effect the other way counts as inactive or inconclusive. Unless noted, % is set by controls: 0 for no effect and ±100 for the full control effect; potency is the fitted concentration of half-maximal effect.

SMILES | EPAC2 antag | EPAC1 ag val
Cc1cc(C)c2c(C)ccnc2c1 | -3.5% | 25.6%
O=C(NCC1Cc2cccc(-c3cnccn3)c2O1)C1COc2ccccc2O1 (stereo not drawn) | -4.9% | -7.5%
Cc1ccc(SC[C@H](Cc2ccccc2)N2CC[C@@H](C)CCC2=O)cc1 | u | -25.3%
CC(C)NCC(O)COc1ccc(COCCOC(C)C)cc1 (stereo not drawn) | -8.9% | u
COCCn1c(=O)c(C)nc2cnc(N3CCN(C)CC3)nc21 | 5.7% | -8.3%
CC(C)c1c(C(=O)NC(c2cccnc2)C(F)(F)F)cnn1-c1nccc(-c2cccs2)n1 (stereo not drawn) | u | 4.1%
COc1ccc(C(=O)c2ccc(C)cc2)c(O)c1 | u | -7.4%
C[C@@H](O[C@H]1OCCN(Cc2n[nH]c(=O)[nH]2)[C@@H]1c1ccc(F)cc1)c1cc(C(F)(F)F)cc(C(F)(F)F)c1 | 50.1µM* | -59.7%
COc1ccc(/C=C/C(=O)c2ccc(OC)cc2OC)cc1 | 15.8µM* | 14.2%
COc1cc(OC)c(C(C)=O)c(O)c1C | -8.8% | -16.8%
COc1cc2c(cc1OC)C(=O)N(C)CC2 | -19.0% | -15.8%
c1cncc(CNc2nc(-c3ccc4c(c3)OCO4)nc3ccccc23)c1 | -19.8% | u
CCC(C)[C@H]1COCCS(=O)(=O)N1Cc1ccccc1F (stereo partly drawn) | u | -51.5%
COCC(=O)Nc1cc(C(=O)N2CCN(C3CCCC3)C(=O)C2)c2c(c1)nc(-c1ccncc1)n2C | 5.8% | -3.5%
CN(C)c1ccc(C(=C2C=CC(=[N+](C)C)C=C2)c2c(O)c(S(=O)(=O)[O-])cc3cc(S(=O)(=O)O)ccc23)cc1 | 56.2µM* | -36.4%
O=C(OOC(=O)c1ccccc1)c1ccccc1 | -17.1% | -26.1%
Cc1cc2nc3c(=O)[nH]c(=O)nc-3n(CC(O)C(O)C(O)CO)c2cc1C (stereo not drawn) | i | 35.5µM*
CC(c1ccc(N(C)C)cc1)c1ccnc2ccccc12 (stereo not drawn) | -13.3% | 112µM*
O=C(c1cccc(F)c1)N1CCC2(CC1)CCN(c1cccc(-c3ccccc3)c1)CC2 | -17.5% | -6.2%
COc1ccccc1CC(=N)N1C[C@@H]2C(=O)CCC(c3ccccc3)(c3ccccc3)[C@@H]2C1 | u | -12.3%
COC(=O)c1ccc(C(=O)NCC2Cc3cc(F)cc(-c4cncnc4)c3O2)cc1 (stereo not drawn) | 2.51µM* | 14.1%
Cc1cc(O)c(C=O)c(O)c1C(=O)O | -0.3% | -1.1%
COc1ccccc1CNc1nc(-c2cccnc2)nc2ccccc12 | -22.4% | 89.1µM*
COc1cccc(Cn2c(=O)c(CCc3ccccc3)nc3cnc(N4CCN(C)CC4)nc32)c1 | -3.4% | 112µM*
O=C(C[n+]1ccc(/C=C/c2c[nH]c3ccccc23)c2ccccc21)c1ccccc1 | -19.0% | u
SMILES | EPAC2 antag | EPAC1 ag val
Nc1nc2c(ncn2COCCO)c(=O)[nH]1 | -2.5% | -8.5%
COc1cc2ccc(=O)oc2cc1O | -16.0% | 100µM*!
CC(C)CC1C(=O)N2CCCC2C2(O)O[C@@](NC(=O)C3C=C4c5cccc6[nH]c(Br)c(c56)CC4N(C)C3)(C(C)C)C(=O)N12 (stereo partly drawn) | -19.3% | u
Fc1ccc(Nc2ncnc3ccc(-c4ccoc4)cc23)cc1 | -30.7% | -31.9%
Cc1cc(-c2cc(F)cc3c2OC(CNC(=O)CCn2cncn2)C3)ccc1F (stereo not drawn) | 79.4µM* | 6.1%
O=C(c1csnn1)N1CCC2(CC1)CN(c1ccccc1)C2 | -9.1% | -38.1%
COc1ccc2[nH]cc(CCNc3ncnc4ccc(-c5cccc(C#N)c5)cc34)c2c1 | -22.5% | 23.6%
CC(C)C[C@H]1C(=O)N2CCC[C@H]2[C@]2(O)O[C@](NC(=O)[C@@H]3C=C4c5cccc6[nH]c(Br)c(c56)C[C@H]4N(C)C3)(C(C)C)C(=O)N12 | -18.6% | 112µM*!
CC1(C)[C@@H](OC(=O)CCC(=O)O)CC[C@]2(C)[C@H]3C(=O)C=C4[C@@H]5C[C@@](C)(C(=O)O)CC[C@]5(C)CC[C@@]4(C)[C@]3(C)CC[C@@H]12 | 3.98µM* | -6.9%
CC(C)c1c(O)ccc2c1CCC1C(C)(C)CCC[C@@]21C (stereo partly drawn) | u | 12.7%
O=C(c1cccc(F)c1)N1CCC2(CC1)CCN(c1ncccn1)CC2 | -22.6% | -43.9%
COc1ccc(-c2nc3cnc(N4CCNCC4)nc3n(-c3ccc(OC)cc3)c2=O)cc1 | -20.8% | 6.9%
Cn1c(=O)c(-c2ccc(Cl)cc2)nc2cnc(N3CCOCC3)nc21 | -2.6% | -12.1%
CC(C)[C@H]1COCCS(=O)(=O)N1Cc1ccc(Cl)cc1 | u | -49.1%
NC(N)=NCCC[C@H](NC(=O)[C@@H](N)Cc1ccc(O)cc1)C(=O)O | 4.2%[11.4 µM] | -10.3%
CC(C)=CCc1c2c(c3occ(-c4ccc(O)cc4)c(=O)c3c1O)C=CC(C)(C)O2 | 31.6µM* | -170.3%
NC(=NCCCCCCN=C(N)/N=C(\N)Nc1ccc(Cl)cc1)/N=C(\N)Nc1ccc(Cl)cc1 | 79.4µM*! | -12.7%
Cc1c(C(=O)N2CCN(C)CC2)sc2ncnc(NCC3(c4ccccc4)CCOCC3)c12 | -23.9% | 16.0%
COc1ccc2c(c1)c(CC(=O)O)c(C)n2Cc1ccc(Cl)cc1 | -24.7% | 1.4%
O=c1cnc2cnc(Nc3ccccc3)nc2n1Cc1cccs1 | -17.0% | -25.4%
COc1cccc(-c2nc(NCc3ccc(OC)cc3OC)c3ccccc3n2)c1 | -21.1% | u
Cc1c(CC(C)(C)C(=O)O)n(Cc2ccc(Cl)cc2)c2ccc(F)cc12 | 44.7µM* | -9.2%
CN(C)CC(C)(O)c1ccc2c(c1)CN(C(=O)c1ccc(-n3cccn3)cc1)CCO2 (stereo not drawn) | 3.9% | 5.7%
O=C(c1cccc(F)c1)N1CCC[C@@]2(CCN(c3cccc(-c4ccccc4)c3)C2)C1 | -27.9% | -39.2%
Cc1sc(N)c(C(=O)c2cccc(C(F)(F)F)c2)c1C | 56.2µM* | -43.6%
SMILES | EPAC2 antag | EPAC1 ag val
Cc1cc(C)c2nccc(/C=C/c3ccc(N(C)C)cc3)c2c1 | 45.4% | 100µM*
O=c1c(-c2cc(F)cc(F)c2)nc2cncnc2n1-c1ccccc1 | -16.6% | -40.4%
CCOc1cc(NC(C)=O)ccc1C(=O)OC | -1.4% | -2.6%
COc1ccc2[nH]cc(CCNc3ccnc(-c4ccoc4)n3)c2c1 | 89.1µM* | -59.3%
CC(=O)N1CCC[C@H]1C(=O)NCC1Cc2cc(-c3cccc(OC(F)(F)F)c3)ccc2O1 (stereo partly drawn) | 70.8µM* | 3.7%
C=C1/C(=C\C=C2/CCC[C@]3(C)[C@@H]([C@H](C)OCCC(C)(C)O)CC[C@@H]23)C[C@@H](O)C[C@@H]1O | -1.2% | -25.3%
N[C@@H](Cc1ccc(O)c(O)c1)C(=O)O | 1.0% | -0.6%
Nc1nc2c(nc(Br)n2[C@@H]2O[C@H]3COP(=O)(O)O[C@H]3[C@@H]2O)c(=O)[nH]1 | -29.9% | 21.3%
O=C(O)C1=CC(=C(c2ccc(O)c(C(=O)O)c2)c2ccc(O)c(C(=O)O)c2)C=CC1=O | 39.8µM*! | u
CCC(C)[C@H]1COCCS(=O)(=O)N1Cc1ccc(Br)cc1 (stereo partly drawn) | 10µM* | -123.9%
COCCn1c(=O)c(-c2cc(F)cc(F)c2)nc2cnc(Nc3cccc(OC)c3)nc21 | 0.2% | 89.1µM*
C[C@@H]1/C(=N/O)CC2C[C@@H]1C2(C)C | -24.0% | -105.7%
O=c1c(-c2ccc(O)cc2)coc2cc(O)cc(O)c12 | -18.1% | -4.9%
